Here are results for 4 molecules from PubChem BioAssay (NCI).

This is part of a sample that, as a whole, favours compounds with a hit. Of some 83,000 tested, about 20% had one in any assay.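 Percent growth is the endpoint: 0 to 100 indicates growth inhibition (40 means 60% inhibition), 0 means no net growth, and negative values indicate cell death.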 Values without a mark were called inactive. Activity calls are given as the source filed them. How the source made its calls: active means growth percent below 10; inactive means the rest.

The subject of the assay is HL-60(TB) leukemia. Put plainly: NCI-60 one-dose screen, 48 h (100 = growth as untreated, 0 = no growth, -100 = all killed). The following applies: 10 µM unless noted.
`COc1ccc(-c2nc(-c3ccccc3)c(-c3ccccc3)n2C2CC2)cc1OC1CCCCC1`: the growth was 30%.

`S=C1SCN(Cc2ccccc2)CN1Cc1ccco1`: the growth is 32%.

Turning to `Oc1[nH]c2ccccc2c1/C=c1/cc2c(c(-c3ccc(F)cc3)n1)=Nc1ccccc1-2`, the growth is -39.1% (active).

As to `N#CCNc1ccccc1N`, the growth is 95.2%.
